# The campaign covered roughly 290,000 compounds. About 370 (0.13%) were called active. This is one part of a sample in which actives are shown more often than they occur. Potency and affinity values are given separately. A number with no mark means an inactive call.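 How the source made its calls: active means spots per cell inhibited over 60%, with over 100 cells counted and total cytoplasm intensity under 500,000; inconclusive means wells with under 100 cells, flagged as likely toxic; inactive means the rest.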
# Molecular target: G-protein coupled receptor 55 (Homo sapiens) (UniProt Q9Y2T6)
# Sequence (Q9Y2T6 whole entry, looked up): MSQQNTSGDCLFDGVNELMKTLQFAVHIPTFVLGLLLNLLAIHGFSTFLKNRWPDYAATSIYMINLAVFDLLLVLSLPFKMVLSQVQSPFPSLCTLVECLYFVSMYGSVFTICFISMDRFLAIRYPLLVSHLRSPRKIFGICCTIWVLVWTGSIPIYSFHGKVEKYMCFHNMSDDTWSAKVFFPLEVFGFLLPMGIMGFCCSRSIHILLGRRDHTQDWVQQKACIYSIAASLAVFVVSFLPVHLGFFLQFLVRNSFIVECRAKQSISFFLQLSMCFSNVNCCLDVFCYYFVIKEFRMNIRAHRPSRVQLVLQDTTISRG
# Assay: GPR55 antagonists blocking LPI-driven arrestin recruitment, primary screen, imaging, U2OS, beta-arrestin-GFP, LPI agonist (AID 2013);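 further: U2OS cells stably carrying GPR55 and arrestin-GFP stimulated by 5 µM LPI near EC80; imaged beta-arrestin-GFP aggregate spots per cell after agonist stimulation; plate controls were LPI-stimulated DMSO wells for no effect and DMSO wells without LPI for full effect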
# Conditions: U2OS GPR55 beta-arrestin-GFP translocation imaging, LPI antagonism; at 10 µM; active compounds read high
row,SMILES,inhibition
1,CC(C(=O)Nc1ccc(S(=O)(=O)N2CCOCC2)cc1)N(c1ccccc1)S(C)(=O)=O (stereo unspecified),2.6%
2,O=C(O)c1cc2c(cc1NC(=O)c1ccccc1OC(F)F)OCCCO2,-0.6%
3,CN(C)S(=O)(=O)c1ccc(N)c([N+](=O)[O-])c1,16.6%
4,O=C(NC1CCN(Cc2ccc(F)cc2)CC1)c1ccccc1,6.4%
5,O=S(=O)(NC1CCCCC1Oc1ccccc1)c1ccc(Cl)cc1 (stereo unspecified),12.4%
6,COc1ccccc1NC(=O)CN1CCN(CC(=O)Nc2cc(NC(C)=O)ccc2OC)CC1,-4.4%
7,COc1ccccc1CN1CC(C(=O)N(C)CCOc2ccccc2)CCC1=O (stereo unspecified),4.1%
8,Cc1ccc(-c2nc(NCc3ccco3)c3ccccc3n2)cc1,7.7%
9,Cc1nonc1NC(=O)CSc1nnc(N)s1,-5.8%
10,CCc1nnc(NS(=O)(=O)c2ccc(NC(=O)/C=C/c3ccc(F)cc3)cc2)s1,1.5%
11,COc1cccc(C(=O)Nc2cc(C(=O)NCc3ccc(C)cc3)ccc2N2CCC3(CC2)CC(c2ccccc2)=NO3)c1,10.8%
12,Cc1onc(-c2ccccc2)c1C(=O)N1CCCN2C(=O)c3ccccc3C21 (stereo unspecified),-4.5%
13,Cc1cc(C(=O)NCC23CC4CC(CC(C4)C2)C3)c(C)o1,72.6% (active)
14,Nc1c(O)ccc2c1C(=O)c1ccccc1C2=O,-0.3%
15,CCc1nnc(NC(=O)c2ccc3c(c2)C(=O)N(CC(C)C)C3=O)s1,3.7%
16,Cc1cc(C)cc(Oc2cc(NC(=O)c3cn(C)nc3C)cc([N+](=O)[O-])c2)c1,-5.3%
17,C=C(C)CSc1nc2ncc(Cl)cc2[nH]1,17.6%
18,CCC(C)n1c(SCC(=O)NC(=O)c2cccn2C)nc2ccccc2c1=O (stereo unspecified),99.6% (active)
19,O=C(Nc1ccccc1Cl)Nc1ccccc1Cl,1.2%
20,Cc1cc(C)c(C(=O)CN2C(=O)NC3(CCC(C)CC3)C2=O)cc1C (stereo unspecified),0.1%
21,COc1ccc(C2c3ccc(O)cc3Oc3ncn(Cc4ccco4)c(=N)c32)cc1OC (stereo unspecified),33%
22,Cc1cccc(C2(c3cccc(C)c3)OC(=O)c3ccccc32)c1,10.5%
23,[N-]=[N+]=NC[C@H](c1ccccc1)N1CCN(Cc2ccccc2)CCC1=O,9.8%
24,Cn1c(N)c(C(=O)COC(=O)CCC2CCCCC2)c(=O)n(C)c1=O,8.4%
25,COc1ccc(C2c3c(oc4ccc(C)cc4c3=O)C(=O)N2c2cc(C)ccn2)cc1OC (stereo unspecified),86.9% (active)
26,CCOc1ccc(N(C)S(=O)(=O)c2ccc3[nH]cc(C(=O)NCC4CCCO4)c(=O)c3c2)cc1 (stereo unspecified),8.3%

row,SMILES,inhibition
1,COc1cccc(C(c2nnnn2Cc2ccco2)N2CCN(c3cccc(C)c3C)CC2)c1OC (stereo unspecified),99.7% (active)
2,COc1ccc(N2CCN(CC(=O)NCc3ccc(Cl)cc3)CC2)cc1,-5.1%
3,COc1ccc(C2c3sc(=O)[nH]c3SC3C4CCC(C4)C23)cc1OC (stereo unspecified),4.6%
4,Cc1cc(C)c(Nc2cc(S(=O)(=O)O)c(N)c3c2C(=O)c2ccccc2C3=O)c(C)c1,66.8% (active)
5,CCCCOC(=O)CSC(=S)N(C)Cc1cccs1,-12.9%
6,Cc1sc(NC(=O)c2cc(-c3ccccc3)nc3ccccc23)c(C(N)=O)c1C,-0.9%
7,COc1cc(/C=N/OCC(=O)NC2CCCCC2C)ccc1OCc1ccc(Cl)cc1 (stereo unspecified),-3.5%
8,CC(=O)/C(=C\N(C)C)Sc1ccc(Cl)cc1,0.6%
9,COc1ccc(CCn2c(C)cc(C(=O)COC(=O)c3ccc(NC(=O)CC#N)cc3)c2C)cc1,-0.8%
10,NC(=O)CSc1n[nH]c(-c2ccco2)n1,8.2%
11,CCCN1C(=O)/C(=C/c2c(N3CCNC(=O)C3CC(=O)OCC)nc3c(C)cccn3c2=O)SC1=S (stereo unspecified),88.9% (active)
12,CCc1cc2c(=O)c(-c3ccc4c(c3)OCCO4)coc2cc1OS(C)(=O)=O,8%
13,COc1ccc(C(=O)NNC(=O)c2cccc(F)c2)cc1,-5.9%
14,O=C(O)c1ccc(NC(=S)NC(=O)c2cccc(COc3ccccc3)c2)cc1,-20.3%
15,Cc1ccc(N/N=C(\C#N)C(=N)N2CCCCC2)cc1,2.6%
16,O=S(=O)(CCC1CCCCN1)c1ccccc1 (stereo unspecified),0.5%
17,CCCCNC(=O)N1c2ccccc2CC1C (stereo unspecified),7.4%
18,Nn1c(CSc2nc3ccccc3o2)nnc1CSc1nc2ccccc2o1,2.1%
19,CCCCC1(CO)C(=O)N(c2ccccc2)N(c2ccccc2)C1=O,-5.2%
20,CCOC(=O)c1cn(CC2CC2)c2cc(F)c(F)cc2c1=O,-1.8%
21,CCc1nnc(NS(=O)(=O)c2ccc(NC(=S)NC(=O)/C=C/c3ccc(OC)cc3)cc2)s1,10.6%
22,COc1ccccc1N1CCN(C(=O)NC23CC4CC(CC(C4)C2)C3)CC1,6.5%
23,CCCCCCSc1nc(O)c(C2OC(=O)c3c2ccc(OC)c3OC)c(=O)n1CC (stereo unspecified),2.6%
24,OCC[C@@H]1C[C@H](O)[C@@H](O)[C@]2(Cc3ccccc3O2)O1,-2.3%
25,CCCCCn1c(N)c(-c2nc3ccccc3o2)c2c([N+](=O)[O-])nn(CC)c(=O)c21,13.1%
